This passage reports Potency results from PubChem BioAssay (NCATS).

Active and inactive are the calls of the source. No rule for the calls is given here.
Potency is read from the fitted curve at half-maximal effect.

This test deals with HIV-1 nucleocapsid protein NCp7 (binding to TG oligonucleotide). The experiment in a line: HIV Nucleocapsid (AID 346).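 Also: potency is for inhibitors that block NC binding and lower polarization.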 Particulars: HIV-1 NC / fluorescein-TGTGTGTG probe, fluorescence polarization. Summed up: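 NCp7 100 nM + fluorescein TG4xF 10 nM; Hepes pH 7.5/250mM NaCl/1uM ZnCl2/0.004% PEG 20000; 1 hr RT; FP, 45 s exposure; oligo-only wells as negative control.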
In general terms: Fluorescence polarisation rises when a labelled molecule tumbles more slowly, as on binding a larger partner.
In the case of `COc1ccccc1-c1ccc2ncnc(NCc3cnc(C)cn3)c2c1`, the Potency was > 20 µM (inactive).
With `Cc1ccccc1-c1nc(NCc2cccnc2)c2ccccc2n1`, the Potency is > 20 µM (inactive).
The same measure for `CN(C)c1ncc2nc(-c3cc(F)cc(F)c3)c(=O)n(Cc3ccc(F)cc3)c2n1`: > 20 µM (inactive); for `Cc1cccc(CNc2ncnc3ccc(-c4c(C)noc4C)cc23)c1`: > 20 µM (inactive); for `COc1ccccc1CCn1c(=O)cnc2cncnc21`: > 20 µM (inactive).
The same measure for `N#Cc1cccc(-c2cc(NCc3ccccc3)ncn2)c1`: > 20 µM (inactive); for `CN(C)C(=O)c1ccc(-c2cncnc2Nc2ccc(F)cc2)cc1`: > 20 µM (inactive).
The same measure for `COCCn1c(=O)c(CCc2ccccc2)nc2cnc(Oc3cccc(Cl)c3)nc21`: > 20 µM (inactive).
Consider `COc1ccc(NC(=O)N2CC3(CCN(S(C)(=O)=O)CC3)C2)cc1`, for which the Potency was > 20 µM (inactive).
In the case of `CC(C)CN1CCCC2(CCN(C(=O)c3ccco3)CC2)C1`, the Potency was > 20 µM (inactive).
The same measure for `CN(C)c1ccc(-c2nccc(Nc3ccc(F)cc3)n2)cc1`: > 20 µM (inactive); for `Cc1noc(C)c1C(=O)N1CCC[C@@]2(CCN(c3ccccn3)C2)C1`: > 20 µM (inactive).
The same measure for `COc1ccc(-n2c(=O)cnc3cnc(OC)nc32)cc1`: > 20 µM (inactive).
The same measure for `CC(=O)NCCNc1ccnc(-c2ccccc2C)n1`: > 20 µM (inactive); for `COc1ncc2ncc(=O)n(CCc3ccccc3)c2n1`: > 20 µM (inactive); for `CN(C)c1ncc2nc(-c3cccs3)c(=O)n(Cc3cccs3)c2n1`: > 4 µM (inactive).
As to `Cn1c(=O)c(-c2ccc(F)cc2)nc2cnc(OCc3ccccc3)nc21`, the Potency is > 20 µM (inactive).
Regarding `CN1CCN(c2ncc3nc(-c4cccs4)c(=O)n(Cc4cccs4)c3n2)CC1`, the Potency is > 20 µM (inactive).
On to `O=C(c1csnn1)N1CCC2(CC1)CN(c1ccncc1)C2`, for which the Potency is > 20 µM (inactive).
Turning to `Cc1ccccc1-c1nc(NC2CC2)c2ccccc2n1`, the Potency is > 20 µM (inactive).
The same measure for `CN(C)C(=O)c1ccc(-c2cc(-n3ccnc3)ncn2)cc1`: > 20 µM (inactive); for `CS(=O)(=O)N1CCC[C@@]2(CCN(c3ccccc3)C2)C1`: > 20 µM (inactive).
For `COc1ccc(CNc2ccnc(-c3ccccc3Cl)n2)c(OC)c1`, the Potency is > 20 µM (inactive).
On to `COC(=O)N1CCC2(CC1)CCN(c1ccccc1)CC2`, for which the Potency was > 20 µM (inactive).
The same measure for `O=C(c1ccncc1)N1CCC2(CC1)CN(C(c1ccccc1)c1ccccc1)C2`: > 20 µM (inactive).
